# Compound activity: PubChem BioAssay, Columbia University Molecular Screening Center
# The list is not random: actives were taken first. Their share in the collection is about 1.3%.
# PTPN22 act = increases human PTPN22 phosphatase activity; recombinant LYP, DiFMUP fluorescence; 0 = plate median, 100 = signal doubled; AID 697; Q9Y2R2; activation, % at 2 µM; 0.11% of 96,000 active;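 active = activation at 2 µM above a set limit, the mean plus 5 SD, cut at about 37% in these data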
# Target sequence (Q9Y2R2 whole entry, looked up): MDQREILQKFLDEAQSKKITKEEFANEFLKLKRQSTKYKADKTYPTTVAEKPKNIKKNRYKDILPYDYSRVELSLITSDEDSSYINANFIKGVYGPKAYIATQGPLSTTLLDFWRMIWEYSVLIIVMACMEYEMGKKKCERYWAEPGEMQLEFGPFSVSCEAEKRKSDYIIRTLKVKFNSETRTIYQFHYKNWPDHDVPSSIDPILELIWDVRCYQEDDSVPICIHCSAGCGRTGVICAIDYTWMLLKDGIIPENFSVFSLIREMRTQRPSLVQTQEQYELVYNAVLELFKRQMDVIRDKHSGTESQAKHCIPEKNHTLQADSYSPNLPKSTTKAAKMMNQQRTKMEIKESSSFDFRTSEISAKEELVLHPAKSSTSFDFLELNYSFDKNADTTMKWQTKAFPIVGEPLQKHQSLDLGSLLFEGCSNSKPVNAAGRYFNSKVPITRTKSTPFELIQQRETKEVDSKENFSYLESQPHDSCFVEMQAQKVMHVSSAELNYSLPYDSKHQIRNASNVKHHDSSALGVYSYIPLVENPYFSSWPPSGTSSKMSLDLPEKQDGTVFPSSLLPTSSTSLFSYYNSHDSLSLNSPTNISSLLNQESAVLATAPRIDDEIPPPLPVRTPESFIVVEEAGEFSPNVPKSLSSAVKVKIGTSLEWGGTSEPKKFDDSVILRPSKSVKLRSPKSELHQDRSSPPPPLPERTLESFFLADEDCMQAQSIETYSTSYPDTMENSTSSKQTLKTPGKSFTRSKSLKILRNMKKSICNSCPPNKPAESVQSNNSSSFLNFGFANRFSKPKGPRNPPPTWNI
# IL1B NFkB pot = enhances IL-1B driven NFkB nuclear translocation | AID 819 | activation, % at 2 µM | HUVEC IL-1B NFkB p65 nuclear translocation imaging | 0.3% of 94,000 active;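 active = activation above 40%, about the mean plus 3 SD, also judged a hit on visual image review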;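 note: percent activation is computed from the nuclear over cytoplasmic p65 intensity ratio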
# IL1B NFkB inh = blocks IL-1B driven NFkB nuclear translocation in HUVEC cells; HUVEC IL-1B NFkB p65 nuclear translocation imaging; inhibition, % at 2 µM; 0.43% of 94,000 active; AID 796;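 active = inhibition above about 30% together with a positive call from visual inspection of the well image, limit read from the data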;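 note: nuclear over cytoplasmic p65 intensity ratio measured by imaging; 0% = IL-1B stimulated DMSO wells and 100% = unstimulated DMSO wells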
# PTPN22 inh 2 = blocks human PTPN22 phosphatase activity; Q9Y2R2; AID 640; 0.21% of 96,000 active; inhibition, % at 2 µM; recombinant LYP catalytic domain, DiFMUP fluorescence;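 active = inhibition at 2 µM at or above a set limit, the screen mean plus 3 SD, cut at about 24% in these data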;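 note: 0% = DMSO with enzyme and 100% = enzyme fully blocked by orthovanadate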
# IL1B cytotox = toxic to HUVEC cells under IL-1B stimulation; HUVEC cell count loss, Hoechst imaging, IL-1B stimulated; cell count reduction, % at 2 µM; 0.41% of 94,000 active;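 active = cell count reduction more than 3 SD above the screen-wide mean, cut at about 70% in these data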;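 note: normalized per plate to untreated control cells as the no-loss baseline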
# * hit, by the source's call; ? = inconclusive; · = no result shown.
SMILES,PTPN22 act,IL1B NFkB pot,IL1B NFkB inh,PTPN22 inh 2,IL1B cytotox
O=C1OC(c2ccccc2)/C(=C(/O)c2ccc(Cl)cc2)C1=O (stereo unspecified),-5.6,-38.0,38.0*,7.8,10.5
Cc1nc2sccc2c(=O)n1-c1cccc(Cl)c1,-5.1,-6.5,6.5,7.1,-2.2
CC(C)NC(=O)c1c2c(nc3ccccc13)CCCC2,-4.3,-9.0,9.0,3.9,1.9
O=C1C2C(C(=O)N1Cc1ccco1)C1C=CC2C12CC2 (stereo unspecified),5.0,·,·,-8.2,·
Cc1cc(C(=O)Nc2sc3c(c2C#N)CCC(C)C3)no1 (stereo unspecified),-4.4,7.6,-7.6,2.8,2.6
Cn1c(=O)oc2cc(S(=O)(=O)N3CCN(Cc4ccc5c(c4)OCO5)CC3)ccc21,3.4,-11.4,11.4,-5.3,87.4*
CCC(=O)N1CCc2cc(Br)cc(S(=O)(=O)CC(=O)OC)c21,5.8,12.7,-12.7,-6.2,-8.8
O=C(Nc1ccc2oc(-c3cccc4ccccc34)nc2c1)c1ncn[nH]1,-54.4,5.0,-5.0,52.5*,-16.0
O=C(CCn1c(=O)c2ccccc2n(CC(=O)NC2CCCC2)c1=O)NCCc1ccc(Cl)cc1,-1.5,-11.1,11.1,4.3,0.9
Cc1noc(C)c1COc1cccc(C(=O)Nc2ccc(OCc3ccccc3)cc2)c1,6.9,-1.5,1.5,-4.7,9.7
CC1=NN(c2ccccc2)C(=O)C1(C)C,2.3,-50.3,50.3*,-2.4,-0.6
CCCCCCc1cc2cc(-c3nnc(-c4cc(OC)c(OC)c(OC)c4)o3)c(=O)oc2cc1O,-43.0,25.5,-25.5,42.8*,-12.7
Cc1ccc(N(C)C(=O)N2CCN(c3ccccn3)CC2)cc1,-7.4,66.7*,-66.7,5.8,45.5
CCC(C)(CC(=O)N(C)CCC#N)c1ccccc1 (stereo unspecified),13.4,-25.9,25.9,-16.9,83.7*
COc1ccc(NC(=O)CSc2ccc3c4c(cccc24)C(=O)c2ccccc2-3)cc1,-22.0,-1.9,1.9,25.5*,-27.2
CCOC(=O)C(C(=O)OCC)C(C(=O)OCC)N1CCOCC1 (stereo unspecified),-7.4,-39.4,?,8.3,2.9
O=S(=O)(c1ccc2c(c1)OCCO2)N1CCN(Cc2ccc3c(c2)OCO3)CC1,2.1,4.3,-4.3,4.0,-7.1
COc1ccc(NCCNc2ccc(OC)cc2)cc1,5.1,-21.9,21.9,-7.5,-17.1
Cc1ccccc1Cn1c(-c2cncs2)nc2ccccc21,-1.5,-0.6,0.6,0.8,16.9
COc1cccc(-n2nc3c(-n4ncc(C#N)c4N)nnc(C)c3c2C)c1,1.6,-45.8,45.8*,-1.1,15.4
COc1ccccc1CC(=O)Nc1ccc(-c2noc(COc3ccc(Br)cc3)n2)cc1,12.7,50.3*,-50.3,-12.4,-8.0
N#Cc1cccc(NC(=O)CSc2ccc3c4c(cccc24)C(=O)c2ccccc2-3)c1,-8.7,-19.3,19.3,11.2,-20.2
O=C1CC(=C2c3ccccc3-c3ccccc32)C(=O)N1CCCCN1CCN(c2ccccc2)CC1,-44.7,-4.1,4.1,45.0*,37.1
COc1ccc(N2C(C)=CS/C2=C(/C#N)c2nnc(N3CCOCC3)n2-c2ccccc2)cc1,7.7,46.3*,-46.3,-8.5,-9.0
CCC(C)(C)NC(=O)C(c1ccncc1)N(Cc1ccc(C)cc1)C(=O)c1csnn1 (stereo unspecified),0.8,12.2,-12.2,-4.4,90.1*
SMILES,PTPN22 act,IL1B NFkB pot,IL1B NFkB inh,PTPN22 inh 2,IL1B cytotox
CCOC(=O)c1c(-c2ccc(C)o2)csc1NC(=S)NC(=O)N(C)C,1.3,-0.8,0.8,2.3,-13.2
O=C(NCc1ccccc1)Oc1cccc(Cl)c1,0.8,42.3*,-42.3,-5.1,-62.4
COc1ccc(S(=O)(=O)Nc2ccc(S(=O)(=O)N3CCCCC3)cc2)cc1,-24.6,4.7,-4.7,25.1*,-31.1
O=[N+]([O-])c1cc(/C=N\Nc2nccs2)ccc1O,-38.3,15.2,-15.2,39.7*,6.5
COc1ccc(/C(O)=C2/C(=O)C(=O)N(CCN(C)C)C2c2ccc(C)cc2)cc1Cl (stereo unspecified),-4.2,9.9,-9.9,1.8,-10.4
O=C(COC(=O)c1ccccc1F)c1ccc(-n2nncc2-c2ccco2)cc1,0.6,41.6*,-41.6,-0.2,-18.5
O=C1c2ccccc2C(=O)N1CCCN1CCN(CCCN2C(=O)c3ccccc3C2=O)CC1,5.1,-98.1,98.1*,-4.6,89.1*
CCOc1ccc(C(=O)NN2C(=O)C3C4C=CC(O4)C3C2=O)cc1 (stereo unspecified),-5.2,4.7,-4.7,9.7,-11.5
Nn1c(=O)c2ccccc2n2c(SCc3ccc(C(F)(F)F)cc3)nnc12,-7.0,8.5,-8.5,3.1,-6.5
COc1cc2[nH]c(=O)n(Cc3ccc(C(=O)NC4CCCC4)cc3)c(=O)c2cc1OC,24.8,46.2*,-46.2,-24.4,1.9
COc1cc(CC(=O)NCCc2ccc(S(N)(=O)=O)cc2)cc(OC)c1OC,9.6,31.2,-31.2,-11.4,-17.4
S=c1[nH]nc(COc2ccccc2)n1/N=C/C(Cl)=C/c1ccccc1,-25.5,11.3,-11.3,28.2*,-15.2
C#CCOC(=O)c1ccc(-n2cncn2)nc1,4.5,·,·,-5.0,·
Cc1ccc[n+](C(C)C(=O)Nc2ccc(C)c([N+](=O)[O-])c2)c1 (stereo unspecified),11.0,-18.3,18.3,-6.8,10.0
COc1ccc(Cl)cc1NC(=S)NCc1ccco1,-9.5,-11.3,11.3,11.8,-4.2
O=C(CN1C(=O)COc2ccccc21)N1CCc2ccccc2C1,0.0,-15.4,15.4,2.6,4.0
CCC(C)(C)n1nnnc1CN1CCc2ccccc21,-12.1,-4.7,4.7,14.2,19.3
CCOc1cc(/C=C\c2[nH]c(=O)[nH]c(=O)c2[N+](=O)[O-])ccc1OC(C)CC (stereo unspecified),6.9,47.5*,-47.5,-9.7,-67.4
O=C(CCCCn1c(=O)[nH]c2ccsc2c1=O)NCc1cccnc1,-5.7,-6.1,6.1,1.3,-23.7
CCOC(=O)C1CCCN(Cc2c(Cl)cccc2Cl)C1 (stereo unspecified),-11.0,·,·,12.8,·
C=CCn1c(Br)nc2c1c(=O)n(C)c(=O)n2C,3.5,49.4*,-49.4,-5.1,20.6
CC1CCc2c(sc3ncn4c(SCC(=O)NCc5ccco5)nnc4c23)C1 (stereo unspecified),-1.2,168.6*,-168.6,-0.6,-16.4
COC(=O)c1cn(C(=O)c2cccs2)c2ccccc12,2.0,-10.3,10.4,-5.4,94.8*
COc1ccc(-c2cc3nc(C)cc(N4CC(C)CC(C)C4)n3n2)cc1 (stereo unspecified),-3.0,-21.8,21.8,3.4,-12.4
COC(=O)c1ccc(CSc2nnc3ccccn23)o1,6.4,152.0*,-152.0,-8.3,-2.8
Nn1c(SCC(=O)N2CCOCC2)nnc1-c1ccccc1Cl,1.4,1.8,-1.8,1.2,-9.3
CCOc1ccc(NC(=O)CN2C(=O)C3CC=CCC3C2=O)cc1 (stereo unspecified),-6.0,-3.8,3.8,3.1,93.3*
O=C(N/N=C/c1ccc(Br)cc1)c1ccccc1-n1cccc1,2.3,0.4,-0.4,1.1,-3.1
Cn1c(Sc2ccc(Br)cc2)c(C=O)c2ccccc21,0.9,0.1,-0.1,5.2,-12.9
CCOC(=O)/C(=N\Nc1cc(C(F)(F)F)ccc1Cl)N(CC)CC,-8.6,3.5,-3.5,6.3,-9.5
